Measured values: the supplement of paper PMC4466140

B1: unnamed (peptide)
chain: TIRRRAPLSLLESHT

Molecular target: AgAbp1
Assay: SPOT peptide array binding signal intensity (averaged, normalized) (arbitrary units (background-subtracted, floor 0; scale differs between SH3 domains)); higher = stronger binding of the SH3 domain to the peptide
How it was run: (§1)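 The binding signal is the normalized, background-subtracted spot intensity averaged over replicates; its arbitrary units differ between domains. It was obtained by incubating 10 μg/ml GST-fused SH3 domains from four yeast species overnight at 4°C in TBS-based blocking buffer on cellulose membranes with synthetic 15-mer peptides, cysteines replaced by serines, then detecting with anti-GST antibody, HRP anti-mouse secondary and luminol.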

Row | Binder | SPOT peptide array binding signal intensity
1 | B1 | 77

Molecular target: AgBbc1
Assay: as above
How it was run: as §1

Row | Binder | SPOT peptide array binding signal intensity
2 | B1 | 20

Molecular target: AgBem1-D1
Assay: as above
How it was run: as §1

Row | Binder | SPOT peptide array binding signal intensity
3 | B1 | 46.5

Molecular target: AgBzz1-D1
Assay: as above
How it was run: as §1

Row | Binder | SPOT peptide array binding signal intensity
4 | B1 | 46

Molecular target: AgBzz1-D2
Assay: as above
How it was run: as §1

Row | Binder | SPOT peptide array binding signal intensity
5 | B1 | 39

Molecular target: AgCyk3
Assay: as above
How it was run: as §1

Row | Binder | SPOT peptide array binding signal intensity
6 | B1 | 1

Molecular target: AgFus1
Assay: as above
How it was run: as §1

Row | Binder | SPOT peptide array binding signal intensity
7 | B1 | 895

Molecular target: AgHof1
Assay: as above
How it was run: as §1

Row | Binder | SPOT peptide array binding signal intensity
8 | B1 | 47

Molecular target: AgHse1
Assay: as above
How it was run: as §1

Row | Binder | SPOT peptide array binding signal intensity
9 | B1 | 730

Molecular target: AgLsb1
Assay: as above
How it was run: as §1

Row | Binder | SPOT peptide array binding signal intensity
10 | B1 | 3.5

Molecular target: AgLsb4
Assay: as above
How it was run: as §1

Row | Binder | SPOT peptide array binding signal intensity
11 | B1 | 99.5

Molecular target: AgMyo5
Assay: as above
How it was run: as §1

Row | Binder | SPOT peptide array binding signal intensity
12 | B1 | ≤ 0

Molecular target: AgNbp2
Assay: as above
How it was run: as §1

Row | Binder | SPOT peptide array binding signal intensity
13 | B1 | 397

Molecular target: AgRvs167
Assay: as above
How it was run: as §1

Row | Binder | SPOT peptide array binding signal intensity
14 | B1 | 3

Molecular target: AgSho1
Assay: as above
How it was run: as §1

Row | Binder | SPOT peptide array binding signal intensity
15 | B1 | 36

Molecular target: AgSla1-D1-D2
Assay: as above
How it was run: as §1

Row | Binder | SPOT peptide array binding signal intensity
16 | B1 | 32

Molecular target: AgSla1-D3
Assay: as above
How it was run: as §1

Row | Binder | SPOT peptide array binding signal intensity
17 | B1 | 11.5

Molecular target: CaAbp1-D1
Assay: as above
How it was run: as §1

Row | Binder | SPOT peptide array binding signal intensity
18 | B1 | 475

Molecular target: CaAbp1-D2
Assay: as above
How it was run: as §1

Row | Binder | SPOT peptide array binding signal intensity
19 | B1 | 324

Molecular target: CaBbc1
Assay: as above
How it was run: as §1

Row | Binder | SPOT peptide array binding signal intensity
20 | B1 | 133

Molecular target: CaBem1-D1
Assay: as above
How it was run: as §1

Row | Binder | SPOT peptide array binding signal intensity
21 | B1 | 21.5

Molecular target: CaBzz1-D1
Assay: as above
How it was run: as §1

Row | Binder | SPOT peptide array binding signal intensity
22 | B1 | 40

Molecular target: CaBzz1-D2
Assay: as above
How it was run: as §1

Row | Binder | SPOT peptide array binding signal intensity
23 | B1 | 58.8

Molecular target: CaCyk3
Assay: as above
How it was run: as §1

Row | Binder | SPOT peptide array binding signal intensity
24 | B1 | 11.5

Molecular target: CaFus1
Assay: as above
How it was run: as §1

Row | Binder | SPOT peptide array binding signal intensity
25 | B1 | 1540

Molecular target: CaHof1
Assay: as above
How it was run: as §1

Row | Binder | SPOT peptide array binding signal intensity
26 | B1 | 0.5

Molecular target: CaHse1
Assay: as above
How it was run: as §1

Row | Binder | SPOT peptide array binding signal intensity
27 | B1 | 47.5

Molecular target: CaLsb1
Assay: as above
How it was run: as §1

Row | Binder | SPOT peptide array binding signal intensity
28 | B1 | 0.5

Molecular target: CaLsb4
Assay: as above
How it was run: as §1

Row | Binder | SPOT peptide array binding signal intensity
29 | B1 | 130

Molecular target: CaMyo5
Assay: as above
How it was run: as §1

Row | Binder | SPOT peptide array binding signal intensity
30 | B1 | ≤ 0
